Measured values taken from PubChem BioAssay (NCATS).
Where “and” joins values, the source holds several entries; their conditions need not be identical. Equal entries are not always repeated. Results filed as inconclusive are left out. More than one record can exist for a structure, and the calls need not agree. Calls of active or inactive are those of the source. Calls come from the whole dose curve; as a rule, active = well fitted inhibition curve with a large enough effect; inconclusive = small, poorly fitted or top-dose-only effect; inactive = flat fitted curve, though single readings scatter. Where a SMILES comes first, the peptide text is derived from it. Bridges are numbered along the chain shown (N, C = ends).

Columns and labels:
[1] = Drug repurposing screens with cells derived from glioblastoma tumor samples (AID 1345199); details: GBM patient neurospheres viability, ATP luminescence, 48 h; note: nearly all actives have a fitted effect of over 40% in size
Procedure, shortened: (§1)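 Four patient lines of CD133+ GBM neurospheres were screened at several concentrations; hits were retested in those lines plus three slower-growing GBM lines, using 48-hour treatment and ATP-based viability.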

[2] = tested on: astro; test: as above; details: viability, ATP luminescence, 48 h; series mostly up to 45.9 µM
Procedure, shortened: as §1

[3] = at 45.9 µM (top of the series), tumour line B
[4] = at 45.9 µM (top of the series), tumour line D
[5] = at 46 µM (top of the series), tumour line A
[6] = at 46.1 µM (top of the series), tumour line C
% is set by controls: 0 for no effect and ±100 for the full control effect; potency is the fitted concentration of half-maximal effect.

C[C@H]1C[C@@H]2[C@H]([C@@H](O)C[C@@]3(C)[C@H]2CC[C@]3(O)C(=O)COC(=O)CCC(=O)O)[C@@]2(C)C=CC(=O)C=C12
inactive: activity, negative = cell killing [1, 3] -16.2% | activity, negative = cell killing [1, 4] -23.4% | activity, negative = cell killing [1, 5] -16.8% | activity, negative = cell killing [1, 6] -3.84% | Potency [2]

CCC(=O)OCC(=O)[C@@]1(OC(=O)CC)[C@H](C)C[C@H]2[C@@H]3CCC4=CC(=O)C=C[C@]4(C)[C@@]3(F)[C@@H](O)C[C@@]21C
inactive: activity, negative = cell killing [1, 3] -7.21% | activity, negative = cell killing [1, 4] -9.28% | activity, negative = cell killing [1, 6] -2.15% | Potency [2]
active: Potency ([1]; tumour line A) 17.8 µM

COc1cc2c(c(OC)c1OC)-c1c(cc3c(c1OC)OCO3)C[C@@H](C)[C@](C)(O)C2
inactive: activity, negative = cell killing [1, 3] -5.29% and -6.75% | activity, negative = cell killing [1, 4] -7.05% and -25.9% | activity, negative = cell killing [1, 5] -25% | activity, negative = cell killing [1, 6] -33.4% and -14.4% | Potency [2]
active: Potency ([1]; tumour line A) 22.4 µM

CCN(CC)CCOC(=O)c1ccc(N)cc1Cl
inactive: activity, negative = cell killing [1, 3] -9.89% | activity, negative = cell killing [1, 4] -17.2% | activity, negative = cell killing [1, 5] -27.9% | activity, negative = cell killing [1, 6] -6% | Potency [2]

COCC1=C(C(=O)OC(C)OC(=O)OC(C)C)N2C(=O)[C@@H](NC(=O)/C(=N\OC)c3csc(N)n3)[C@H]2SC1 (some centres undefined)
inactive: activity, negative = cell killing [1, 3] -23.6% and -15.3% | activity, negative = cell killing [1, 4] 14.5% and -3.43% | activity, negative = cell killing [1, 5] -24.7% | activity, negative = cell killing [1, 6] 0.117% and 4.67%

CN1CCN(C2=Nc3ccccc3Cc3ccccc32)CC1
active: Potency ([1]; tumour line A) 31.6 µM
inactive: activity, negative = cell killing [1, 3] -12% | activity, negative = cell killing [1, 4] -12.4% | activity, negative = cell killing [1, 6] -28.3% | Potency [2]

C/C(=C(/CCO)SSCC1CCCO1)N(C=O)Cc1cnc(C)nc1N (centres undefined)
inactive: activity, negative = cell killing [1, 3] -8.31% and -21.8% | activity, negative = cell killing [1, 4] -10.4% and -21.6% | activity, negative = cell killing [1, 6] -12.1% and -0.697% | Potency [2]
active: Potency ([1]; tumour line A) 25.1 µM

Nc1c(CC(=O)O)cccc1C(=O)c1ccccc1
inactive: activity, negative = cell killing [1, 3] -6.42% and -16.2% | activity, negative = cell killing [1, 4] 1.99% and -19.1% | activity, negative = cell killing [1, 5] -11.4% | activity, negative = cell killing [1, 6] -6.15% and -12.2% | Potency [2]

CS(=O)(=O)NC(=O)CCC/C=C\C[C@H]1C(=O)C[C@@H](O)[C@@H]1/C=C/[C@H](O)COc1ccccc1
inactive: activity, negative = cell killing [1, 3] -2.71% | activity, negative = cell killing [1, 4] -15.8% | activity, negative = cell killing [1, 5] -29.7% | activity, negative = cell killing [1, 6] 0.501%

O=C[C@H](O)[C@@H](O)[C@H](O[C@H]1O[C@H](CO)[C@@H](O[C@H]2O[C@H](CO)[C@@H](O)[C@H](O)[C@H]2O)[C@H](O)[C@H]1O)[C@H](O)CO
inactive: activity, negative = cell killing [1, 3] -5.93% | activity, negative = cell killing [1, 4] -7.07% | activity, negative = cell killing [1, 5] -21.5% | activity, negative = cell killing [1, 6] 5.59%

O=P(O)(O)OC(CO)CO
inactive: activity, negative = cell killing [1, 3] -13.5% | activity, negative = cell killing [1, 4] 14.6% | activity, negative = cell killing [1, 5] -6.76% | activity, negative = cell killing [1, 6] 3.76% | Potency [2]

NCCCC[C@H](NC(=O)[C@@H]1CCCN1C(=O)[C@@H]1CSSC[C@H](NC(=O)CNC(=O)CNC(=O)CN)C(=O)N[C@@H](Cc2ccc(O)cc2)C(=O)N[C@@H](Cc2ccccc2)C(=O)N[C@@H](CCC(N)=O)C(=O)N[C@@H](CC(N)=O)C(=O)N1)C(=O)NCC(N)=O (H-GGGCYFQNCPKG-NH2; disulfide 4-9)
inactive: activity, negative = cell killing [1, 3] -8.67% | activity, negative = cell killing [1, 4] 3.33% | activity, negative = cell killing [1, 5] -28% | activity, negative = cell killing [1, 6] 22.1% | Potency [2]

CC(=O)OCC(=O)[C@@]1(O)[C@H](C)C[C@H]2[C@@H]3C[C@H](F)C4=CC(=O)C=C[C@]4(C)[C@H]3[C@@H](O)C[C@@]21C
inactive: activity, negative = cell killing [1, 3] 1.71% | activity, negative = cell killing [1, 4] 2.28% | activity, negative = cell killing [1, 5] -12.7% | activity, negative = cell killing [1, 6] 13.2% | Potency [2]

OC(CN1CCCCC1)c1cc(-c2ccccc2)on1 (centres undefined)
inactive: activity, negative = cell killing [1, 3] -15.5% | activity, negative = cell killing [1, 4] -0.851% | activity, negative = cell killing [1, 6] 5.87% | Potency [2]

CC1(C)S[C@@H]2[C@H](NC(=O)[C@H](N)c3ccccc3)C(=O)N2[C@H]1C(=O)OCOC(=O)[C@@H]1N2C(=O)C[C@H]2S(=O)(=O)C1(C)C
inactive: activity, negative = cell killing [1, 3] -6.39% | activity, negative = cell killing [1, 4] -14.9% | activity, negative = cell killing [1, 6] -15.8% | Potency [2]

COC1=C(C(=O)O)N2C(=O)[C@@H](NC(=O)[C@H](N)C3=CCC=CC3)[C@H]2SC1
inactive: activity, negative = cell killing [1, 3] -9.93% | activity, negative = cell killing [1, 4] -11% | activity, negative = cell killing [1, 6] 6.55% | Potency [2]

O=C(O)c1ccccc1[O-].O=C(O)c1ccccc1[O-].[Zn+2]
inactive: activity, negative = cell killing [1, 3] -5.99% | activity, negative = cell killing [1, 4] -6.7% | activity, negative = cell killing [1, 6] -14.8% | Potency [2]

CCC(C)(C)OC(=O)N[C@@H](Cc1c[nH]c2ccccc12)C(=O)N[C@@H](CCSC)C(=O)N[C@@H](CC(=O)O)C(=O)N[C@@H](Cc1ccccc1)C(N)=O
inactive: activity, negative = cell killing [1, 3] -2.77% | activity, negative = cell killing [1, 4] -10.3% | activity, negative = cell killing [1, 6] -14.8% | Potency [2]

CC1(C)S[C@@H]2[C@H](NC(=O)C(C(=O)Oc3ccc4c(c3)CCC4)c3ccccc3)C(=O)N2[C@H]1C(=O)O (some centres undefined)
inactive: activity, negative = cell killing [1, 3] -10.7% | activity, negative = cell killing [1, 4] -5.29% | activity, negative = cell killing [1, 5] -6.42% | activity, negative = cell killing [1, 6] 7.9% | Potency [2]

CC[C@H]1OC(=O)[C@H](C)[C@@H](O[C@H]2C[C@@](C)(OC)[C@@H](O)[C@H](C)O2)[C@H](C)[C@@H](O[C@@H]2O[C@H](C)C[C@H](N(C)C)[C@H]2O)[C@](C)(O)C[C@@H](C)[C@@H]2N[C@@H](COCCOC)O[C@@H]([C@H]2C)[C@]1(C)O
active: Potency ([1]; tumour line A) 11.2 µM
inactive: activity, negative = cell killing [1, 3] -7.98% | activity, negative = cell killing [1, 6] -7.79% | Potency [2]

NCCC[C@H](N)C(=O)O
inactive: activity, negative = cell killing [1, 3] -11.7% | activity, negative = cell killing [1, 4] -10.6% | activity, negative = cell killing [1, 6] -18.4% | Potency [2]

CC(=O)O[C@H]1CC[C@@]2(C)C(=CC[C@H]3[C@@H]4CC[C@H](C(C)=O)[C@@]4(C)CC[C@@H]32)C1
inactive: activity, negative = cell killing [1, 3] -9.15% | activity, negative = cell killing [1, 4] -28.1% | activity, negative = cell killing [1, 6] -12% | Potency [2]

CCOC(=O)Cc1cccc(-c2cc(CCCCCCc3ccc(O[C@H]4O[C@H](COC(C)=O)[C@@H](OC(C)=O)[C@H](OC(C)=O)[C@@H]4OC(C)=O)c(-c4cccc(CC(=O)OCC)c4)c3)ccc2O[C@H]2O[C@H](COC(C)=O)[C@@H](OC(C)=O)[C@H](OC(C)=O)[C@@H]2OC(C)=O)c1
inactive: activity, negative = cell killing [1, 3] -6.7% | activity, negative = cell killing [1, 4] -4.61% | activity, negative = cell killing [1, 6] 18% | Potency [2]

O=C(Cn1cnnn1)N[C@@H]1C(=O)N2C(C(=O)O)=C(CSc3nncs3)CS[C@H]12
inactive: activity, negative = cell killing [1, 3] -3.62% and -9.64% | activity, negative = cell killing [1, 4] -5.02% and -0.39% | activity, negative = cell killing [1, 5] -29.3% | activity, negative = cell killing [1, 6] 1.48% and -8.58% | Potency [2]
